FEN1 inhibitor = inhibitors of human flap endonuclease 1; P39748; AID 588795; Potency, µM (series often up to 114 µM), hits mostly inhibitors; 390,000 compounds, 0.35% hits; Recombinant FEN1 flap cleavage, fluorescence, 15 min; note: nearly all actives have a fitted effect of over 65% in size
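With each library titrated from low to high concentration, compounds met 10 nM FEN1 for 15 min at room temperature before 50 nM substrate was added; readings at 0 and 15 min fed four-parameter Hill curve fits.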
Pol eta inh = inhibitors of human DNA polymerase eta | Q9Y253 | recombinant Pol eta, fluorescent DNA replication assay | Potency, µM (series often up to 114 µM), usual class: inhibitors | 390,000 compounds, 1.2% hits
Target sequence (Q9Y253 whole entry, looked up): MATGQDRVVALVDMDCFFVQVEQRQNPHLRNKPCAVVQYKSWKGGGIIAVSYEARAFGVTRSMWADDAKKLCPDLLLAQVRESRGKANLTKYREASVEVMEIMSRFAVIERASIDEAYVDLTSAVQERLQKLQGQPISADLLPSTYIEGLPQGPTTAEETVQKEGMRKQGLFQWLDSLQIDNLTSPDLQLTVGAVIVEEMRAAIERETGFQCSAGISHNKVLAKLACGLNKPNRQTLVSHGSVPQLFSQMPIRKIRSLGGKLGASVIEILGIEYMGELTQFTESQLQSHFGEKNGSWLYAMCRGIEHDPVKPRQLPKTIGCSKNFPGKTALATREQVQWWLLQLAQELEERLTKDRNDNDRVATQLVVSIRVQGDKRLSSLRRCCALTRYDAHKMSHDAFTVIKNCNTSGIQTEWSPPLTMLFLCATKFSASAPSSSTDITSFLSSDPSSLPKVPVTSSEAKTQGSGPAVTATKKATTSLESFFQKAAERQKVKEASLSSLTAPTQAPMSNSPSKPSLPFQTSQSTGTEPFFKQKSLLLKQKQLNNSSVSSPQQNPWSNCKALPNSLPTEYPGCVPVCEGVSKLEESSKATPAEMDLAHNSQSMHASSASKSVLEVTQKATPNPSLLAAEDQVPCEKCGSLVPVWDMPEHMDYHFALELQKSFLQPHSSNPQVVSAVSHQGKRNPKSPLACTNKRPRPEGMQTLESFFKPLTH
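Fluorescent replication assay: 50 nM final substrate added after a 15 min room-temperature compound preincubation with 10 nM enzyme. Signal taken at 0 min and again at 10 min.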
WRN helicase inh = WRN helicase (human) inhibition | Q14191 | 360,000 compounds, 0.46% hits | Potency, µM (top dose mostly 114 µM), usual class: inhibitors | WRN helicase unwinding, fluorescent forked duplex, kinetic; note: nearly all actives have a fitted effect of over 55% in size
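Kinetic fluorescence helicase assay: unwinding of a quenched forked DNA duplex (100 nM final) with 2 mM ATP final raises red fluorescence (525/598 nm). Compounds sat 15 min at room temperature with 20 nM WRN beforehand.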
Pol kappa inh = inhibitors of human DNA polymerase kappa. purified Pol kappa, fluorescent DNA synthesis assay, 10 min. AID 588579. 400,000 compounds, 0.53% hits. Q9UBT6. Potency, µM (top dose mostly 107 µM), most hits filed as inhibitors
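First, compounds were pin-transferred onto 10 nM Pol kappa. After 15 min at room temperature, substrate was added to 50 nM final. Fluorescence was then measured kinetically at 0 and 10 min.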
POLB inh = DNA polymerase beta (human) inhibition; P06746; Pol beta primer extension/strand displacement, fluorescence kinetic; Potency, µM (doses to about 114 µM), most hits filed as inhibitors; 340,000 compounds, 1.3% hits; AID 485314
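Preincubation: enzyme (10 nM) with compound, 15 min, RT. Reaction: substrate added to 50 nM final. Reads: 0 and 10 min. Analysis: normalized, Hill fit.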
POLI inh = blocks human DNA polymerase iota activity; 390,000 compounds, 1% hits; AID 588590; Pol iota fluorescent replication assay, 10 min; Potency, µM (titrated, usually from 115 µM), most hits filed as inhibitors
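Pol iota at 10 nM preincubated 15 min with compounds at room temperature; reaction started with fluorescent substrate, 50 nM final. Fluorescence read kinetically at 0 and 10 min; buffer-only wells as negative control.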
A number is an active result; [ ] = another dose, or the depositor's remark. Hits are enriched below; roughly 2.4% of the tested compounds scored in any of these assays. Calls come from the whole dose curve; as a rule, active = well fitted curve in the direction sought with a large enough effect; inconclusive = small, poorly fitted or top-dose-only effect, or another doubt; inactive = no such curve, though single readings can be large; an effect the other way counts as inactive or inconclusive.

Screening COc1cc(-c2nc3ccccn3c2/N=C/c2cc(OC)c(O)cc2Cl)ccc1O returned FEN1 inhibitor inconclusive, Pol eta inh inconclusive, WRN helicase inh inactive, Pol kappa inh inconclusive, POLB inh 25.1µM and POLI inh inconclusive.
Screening O=C(O)C[C@@H]1C(=O)O[C@@H]2C(COC(=O)c3cc(O)c(O)c(O)c3)O[C@@H](OC(=O)c3cc(O)c(O)c(O)c3)[C@@H](OC(=O)c3cc(O)c(O)c4c3[C@H]1[C@H](O)C(=O)O4)[C@H]2OC(=O)c1cc(O)c(O)c(O)c1 (stereo partly specified) returned POLB inh 0.18µM.
Screening Cc1cc(C)c2nc3c(c(C(=O)O)c2c1)CCC3 returned FEN1 inhibitor inactive, Pol eta inh 14µM, WRN helicase inh inactive, Pol kappa inh inactive, POLB inh 18µM and POLI inh inconclusive.
`CN1/C(=C/C=C(C#N)C#N)C=Cc2ccccc21` gave FEN1 inhibitor inactive, Pol eta inh inactive, WRN helicase inh inactive[11.6 µM], Pol kappa inh inactive, POLB inh inactive and POLI inh 79µM.
`COc1ccc(Cl)cc1N=Nc1ncc[nH]1` gave Pol kappa inh inactive[19.4 µM].
Screening COc1cc(OC)cc(N2C(=O)CC(N3CCC(C(=O)N4CCCCC4)CC3)C2=O)c1 (stereo unspecified) returned FEN1 inhibitor inactive, Pol eta inh inconclusive, WRN helicase inh inactive, Pol kappa inh inactive, POLB inh 20µM and POLI inh inconclusive.
For COc1cc2cc(Oc3ccc4ccc(=O)oc4c3)c(=O)oc2cc1OC(=O)C=C(C)C the results were POLB inh 14.1µM.
For CCOc1ccc(C(=O)c2ccc(OC)c(O)c2O)cc1 the results were Pol kappa inh 12.6µM.
O=C1CC(c2ccco2)CC(O)=C1C=Nc1ccccc1-c1ccccc1 (stereo unspecified) was read as FEN1 inhibitor inactive, Pol eta inh inactive, WRN helicase inh inactive, Pol kappa inh inactive, POLB inh inactive and POLI inh inconclusive.
For O=C1C=C(O)CC(c2ccc(Cl)c(Cl)c2)C1 (stereo unspecified) the results were FEN1 inhibitor inactive, Pol eta inh inactive, WRN helicase inh inactive, Pol kappa inh inactive, POLB inh inactive and POLI inh inactive.
N#CC1=C(c2ccc(-c3ccccc3)cc2)COC1=O was read as FEN1 inhibitor inactive, Pol eta inh 89µM, WRN helicase inh inactive, Pol kappa inh inactive, POLB inh inconclusive and POLI inh inconclusive.
`Cn1nc(C(=O)NCc2ccccc2Cl)c2c1-c1ccccc1SC2` gave FEN1 inhibitor inactive, Pol eta inh inactive, Pol kappa inh inactive, POLB inh inactive and POLI inh inactive.
`COc1ccc(Oc2ncc3nc(-c4ccccc4)c(=O)n(Cc4cccs4)c3n2)cc1` gave Pol kappa inh inactive.
Screening Cc1cc(C)cc(NC(=O)Cn2nnc(-c3nc(-c4ccncc4)no3)c2N)c1 returned FEN1 inhibitor inactive, Pol eta inh inactive, Pol kappa inh inactive, POLB inh inconclusive and POLI inh inactive.
O=C(NCc1ccco1)C1CCCN(S(=O)(=O)c2ccc(-n3cnnn3)cc2)C1 (stereo unspecified) was read as FEN1 inhibitor inactive, Pol eta inh 20µM, WRN helicase inh inactive, Pol kappa inh inconclusive, POLB inh 25.1µM and POLI inh inconclusive.
COc1ccc(-n2[nH]c(C)cc2=O)cc1 was read as FEN1 inhibitor inactive, Pol eta inh inactive, WRN helicase inh inactive, Pol kappa inh inactive, POLB inh inactive and POLI inh 1.1µM.
For O=C(Cn1c(-c2cccs2)cc2ccccc21)NCc1ccccc1Br the results were FEN1 inhibitor inactive, Pol eta inh inactive, Pol kappa inh inactive, POLB inh inactive and POLI inh inactive.
CCOC(=O)C1=C(CS(=O)(=O)c2ccc(F)cc2)NC(=O)NC1c1ccc(O)c(O)c1 (stereo unspecified) was read as FEN1 inhibitor inactive, Pol eta inh inconclusive, WRN helicase inh inactive[11.6 µM], Pol kappa inh 44.7µM, POLB inh inconclusive and POLI inh 25.1µM.
For CC1CCCC(NC(=O)COC(=O)/C=C/c2ccco2)C1C (stereo unspecified) the results were FEN1 inhibitor inactive, Pol eta inh inactive, WRN helicase inh inactive, Pol kappa inh inactive and POLI inh 70.8µM.
O=C(COC(=O)/C=C/c1ccco1)Nc1ccccc1 was read as FEN1 inhibitor inactive, Pol eta inh inconclusive, WRN helicase inh inactive[11.6 µM], Pol kappa inh inactive, POLB inh 22.4µM and POLI inh inconclusive.
Screening O=C1NC(=S)S/C1=C1\Sc2ccccc2N1CCCS(=O)(=O)O returned FEN1 inhibitor inactive, Pol eta inh inconclusive, WRN helicase inh inactive, Pol kappa inh inactive, POLB inh inactive and POLI inh inconclusive.
For Cc1ccc(-n2nnnc2CNC(=O)C(C)C)cc1C the results were FEN1 inhibitor inactive, Pol eta inh inactive, Pol kappa inh inactive, POLB inh inactive and POLI inh inactive.
`Cc1cc2nc(-c3ccc(OCc4ccccc4C)cc3)cc(C(F)(F)F)n2n1` gave FEN1 inhibitor inactive, Pol eta inh inactive, Pol kappa inh inactive, POLB inh inactive and POLI inh inactive.
Screening CCn1c(NCc2ccc(N(C)C)cc2)nc2ccccc21 returned FEN1 inhibitor inactive, Pol eta inh inactive, WRN helicase inh inactive, Pol kappa inh inactive, POLB inh inactive and POLI inh inactive.
For O=c1[nH]c2ccc(Br)cc2o1 the results were FEN1 inhibitor inactive, Pol eta inh inactive, WRN helicase inh inactive, Pol kappa inh inactive and POLI inh inactive.
`CCN(c1ccccc1)S(=O)(=O)c1cc(NC(=O)CSc2n[nH]c(=O)[nH]c2=O)ccc1Cl` gave FEN1 inhibitor inactive, Pol eta inh inactive, WRN helicase inh inactive, Pol kappa inh inactive, POLB inh inactive and POLI inh inactive.
CCC(=O)OC1(C)C(=O)C=C2C=C(c3ccc(C#N)cc3)OC=C2C1=O (stereo unspecified) was read as FEN1 inhibitor inconclusive, Pol eta inh 45µM, WRN helicase inh inconclusive, Pol kappa inh inconclusive and POLI inh 20µM.
`CC(=O)Nc1ccc(S(=O)(=O)/N=C2/NC(=O)/C(=C\c3ccco3)S2)cc1` gave FEN1 inhibitor inactive, Pol eta inh 20µM, WRN helicase inh inactive[11.6 µM], Pol kappa inh inconclusive, POLB inh 10µM and POLI inh inconclusive.
O=[N+]([O-])c1ccc(CS(=O)c2ccccc2)cc1 (stereo unspecified) was read as FEN1 inhibitor inactive, Pol eta inh inactive, WRN helicase inh inactive, Pol kappa inh inactive and POLI inh inactive.

From PubChem BioAssay
